Screening results as filed in PubChem.
This is a sample that favours compounds with a hit; in the whole collection about 11% have one here.
Pf growth 48h: inhibits P. falciparum growth in the first generation, 48 h; Potency, µM (top dose mostly 28.7 µM), most hits filed as inhibitors; P. falciparum luciferase growth in erythrocytes, 48 h; hit rate 5.9% among 310,000
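Erythrocytes infected with P. falciparum carrying an integrated firefly luciferase reporter (2% hematocrit, 0.1% parasitemia final) were exposed to compounds in RPMI 1640 with 0.5% Albumax at 37 C, 5% CO2. Growth inhibition was scored as reduced luminescence.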
AmpC inh no detg: AmpC beta-lactamase inhibition without detergent. AmpC nitrocefin hydrolysis, absorbance 480 nm, 0.0001% Triton. Potency, µM (titrated, usually from 57.1 µM), usual class: inhibitors. hit rate 0.52% among 330,000. AID 485341; also: nearly all actives have a fitted effect of over 20% in size
Target sequence (P00811 whole entry, looked up): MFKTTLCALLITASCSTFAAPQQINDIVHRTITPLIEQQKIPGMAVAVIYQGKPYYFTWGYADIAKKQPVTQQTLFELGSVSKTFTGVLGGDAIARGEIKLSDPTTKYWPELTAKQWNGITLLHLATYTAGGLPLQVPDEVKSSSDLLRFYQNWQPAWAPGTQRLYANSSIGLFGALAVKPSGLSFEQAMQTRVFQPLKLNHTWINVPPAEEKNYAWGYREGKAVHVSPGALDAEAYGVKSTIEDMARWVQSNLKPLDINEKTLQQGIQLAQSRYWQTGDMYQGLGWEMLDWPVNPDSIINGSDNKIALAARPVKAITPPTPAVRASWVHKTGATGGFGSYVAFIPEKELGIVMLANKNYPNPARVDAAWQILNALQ
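20 mM phosphate pH 7.0 + 0.01% (detergent screen) or 0.0001% Triton X-100; 5.3 nM AmpC reagent; cpd preinc 15 min RT; nitrocefin (800 uM stock) to start; A480 q20 s × 4 min; Activity was normalised to no-enzyme and no-compound control wells.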
AmpC inh detg: AmpC beta-lactamase inhibition with detergent present. Potency, µM (highest dose often 114 µM), usual class: inhibitors. P00811. hit rate 0.041% among 370,000. AmpC hydrolysis of nitrocefin, absorbance 480 nm, 0.01% Triton. AID 485294; also: nearly all actives have a fitted effect of over 25% in size
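20 mM phosphate pH 7.0 + 0.01% (detergent screen) or 0.0001% Triton X-100; 5.3 nM AmpC reagent; cpd preinc 15 min RT; nitrocefin (800 uM stock) to start; A480 q20 s × 4 min; Activity was normalised to no-enzyme and no-compound control wells.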
AMA1-RON2 inh: inhibitors of Plasmodium falciparum AMA1-RON2 interaction. AlphaScreen AMA1-biotinylated RON2 peptide binding. Potency, µM (highest dose often 58.2 µM), actives largely listed as inhibitors. hit rate 0.2% among 360,000. AID 720542; also: nearly all actives have a fitted effect of over 45% in size
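AMA1 (3D7) with his tag at 25 nM final met compounds first, then biotinylated RON2 peptide at 25 nM; detection used donor plus acceptor beads, 10 µg/mL apiece, read by AlphaScreen after 30 min at room temperature.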
Pf growth 96h: inhibits malaria parasite growth, 96 h; AID 504834; hit rate 6.9% among 320,000; Potency, µM (doses to about 28.7 µM), actives largely listed as inhibitors; P. falciparum luciferase reporter growth, 96 h
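Infected RBCs, 2% Hct / 0.05% parasitemia final; luciferase-reporter P. falciparum; cpd 96 h, 37 C, 5% CO2; luciferase detection reagent; luminescence.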
HCV inhibitor: inhibitors of hepatitis C virus infection. Huh7.5.1 HCVcc-Cre infection, luciferase reporter, 44 h. Potency, µM (top dose mostly 41.8 µM), usual class: inhibitors. AID 651820. hit rate 3.4% among 340,000
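HCVcc-Cre virus at an moi near 0.5 was added right after compound to cells cultured 4 h from seeding (1,000 cells/well). Luciferase activity was determined 44 h later, 15 min after substrate addition at RT.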
Large screens that a line does not name were inactive. Calls follow the shape of the dose curve; as a rule, active = well fitted curve in the direction sought with a large enough effect; inconclusive = small, poorly fitted or top-dose-only effect, or another doubt; inactive = no such curve, though single readings can be large; an effect the other way counts as inactive or inconclusive.

O=C1c2cccc(OCC(=O)N3CCCc4ccccc43)c2CCN1Cc1ccc(F)cc1	Pf growth 48h inconclusive, Pf growth 96h 10µM, HCV inhibitor inconclusive
Cc1ccc2[nH]c3nc(N/N=C/c4cccc(O)c4)nnc3c2c1	AmpC inh detg inconclusive, Pf growth 96h inconclusive
CCOC(=O)c1c(C)[nH]c(C(=O)OCC(=O)N2CCN(S(=O)(=O)c3ccccc3)CC2)c1C	AmpC inh detg inconclusive (no result: Pf growth 48h)
CC(C)C[C@@H]1NC(=O)[C@H](Cc2ccc(O)cc2)NC(=O)c2cc([N+](=O)[O-])cc(I)c2NCCC[C@@H](C(N)=O)NC1=O	Pf growth 48h inconclusive, AmpC inh no detg 4µM, AmpC inh detg inconclusive, Pf growth 96h 10µM
CCOC(=O)c1ccc(NC(=O)CN2Cc3ccccc3C2=O)cc1	none (no result: Pf growth 48h, AmpC inh no detg, AMA1-RON2 inh, Pf growth 96h, HCV inhibitor)
CN1CCN(c2ccc(S(=O)(=O)N3CCOCC3)cc2NC(=O)C2CCCCC2)CC1	none (no result: Pf growth 48h, AmpC inh no detg, AmpC inh detg, Pf growth 96h)
COc1ccc(OC)c(-c2noc(CSc3nnc(-c4ccccc4)n3-c3ccccc3)n2)c1	none (no result: Pf growth 48h, AmpC inh no detg, AMA1-RON2 inh, Pf growth 96h, HCV inhibitor)
CC(=O)Nc1ccc(C(=O)N/C(=C/c2ccccc2)C(=O)NCc2ccco2)cc1	none
COc1ccc(/C=C/C(=O)Nc2cccc(S(=O)(=O)N3CCCC3)c2)cc1OC	Pf growth 48h 13µM, Pf growth 96h inconclusive, HCV inhibitor 10µM
Cc1ccc(C(C)C)c(OCC(=O)Nc2ccc(O)c(-c3nc4cc(Cl)ccc4o3)c2)c1	none (no result: Pf growth 48h, AmpC inh no detg, AMA1-RON2 inh, Pf growth 96h, HCV inhibitor)
N#C/C(=C/c1ccc(N2CCCCC2)cc1)c1cccc(F)c1	AmpC inh detg inconclusive, AMA1-RON2 inh 16µM, HCV inhibitor inconclusive
COc1cc(C(=O)NC2CCN(Cc3ccccc3)CC2)cc(Cl)c1OC	Pf growth 48h inconclusive, Pf growth 96h inconclusive, HCV inhibitor inconclusive
CCC1CCc2nc3sc(C(=O)Nc4cccc(F)c4)c(N)c3cc2C1 (stereo not drawn)	none (no result: Pf growth 48h, AmpC inh no detg, AMA1-RON2 inh, Pf growth 96h, HCV inhibitor)
Cn1cnc([N+](=O)[O-])c1Sc1nc(N)nc2c1ncn2Cc1ccccc1	HCV inhibitor inconclusive (no result: Pf growth 48h, AmpC inh no detg, AmpC inh detg, Pf growth 96h)
CCNC(=O)CCSc1nnc(-c2ccc(O)cc2)o1	none (no result: Pf growth 48h, AmpC inh no detg, AMA1-RON2 inh, Pf growth 96h, HCV inhibitor)
Cc1nn(Cc2ccccc2)c(C)c1C(=O)N1CCN(S(=O)(=O)/C=C/c2ccccc2)CC1	Pf growth 48h 12µM, Pf growth 96h 4.1µM
CCN1CCN(C(c2ccccc2Cl)c2sc3nc(-c4ccco4)nn3c2O)CC1 (stereo not drawn)	none (no result: Pf growth 48h, AmpC inh no detg, AMA1-RON2 inh, Pf growth 96h, HCV inhibitor)
Cc1cccc(NCc2cc(Cl)ccc2O)n1	Pf growth 48h 6.6µM
CC(=O)NC[C@@H]1CN(c2ccc(N3CCOCC3)c(F)c2)C(=O)O1	Pf growth 96h 15µM (no result: AmpC inh no detg, AmpC inh detg, AMA1-RON2 inh, HCV inhibitor)
CC(C)N(C(=O)Cn1cc(S(=O)(=O)Cc2ccc(Br)cc2)c2ccccc21)C(C)C	none (no result: Pf growth 48h, AmpC inh no detg, AMA1-RON2 inh, Pf growth 96h, HCV inhibitor)
Cc1ccc2cccc(NC(=O)c3ccc(-c4cccc(Cl)c4)o3)c2n1	none (no result: Pf growth 48h, AmpC inh no detg, AMA1-RON2 inh, Pf growth 96h, HCV inhibitor)
CCCCOc1ccccc1C(=O)Nc1nonc1-c1ccccc1	none (no result: Pf growth 48h, AmpC inh no detg, AMA1-RON2 inh, Pf growth 96h, HCV inhibitor)
CCN(CC)S(=O)(=O)c1ccc(Cl)c(C(=O)Nc2nnc(C)s2)c1	HCV inhibitor 22µM
CC(=O)c1c(C)[nH]c(C(=O)OCC(=O)N2CCN(S(=O)(=O)c3ccc(C)cc3)CC2)c1C	Pf growth 48h inconclusive, AmpC inh detg inconclusive, Pf growth 96h 13µM, HCV inhibitor inconclusive
CSc1cccc(NC(=O)c2cc(S(=O)(=O)N3CCc4ccccc43)cn2C)c1	Pf growth 48h inconclusive, AmpC inh no detg 10µM, Pf growth 96h inconclusive, HCV inhibitor inconclusive
Cc1cc(OC(C)C(=O)N2CCC(c3nc4ccccc4o3)CC2)ccc1Cl (stereo not drawn)	none (no result: Pf growth 48h, AmpC inh no detg, AMA1-RON2 inh, Pf growth 96h, HCV inhibitor)
CC(C)CCNC(=O)Cn1c(=O)oc2cc(S(=O)(=O)N3CCc4ccccc43)ccc21	Pf growth 96h 12µM (no result: Pf growth 48h)
CCc1ccc2[nH]c3nc(N/N=C/c4ccc(O)cc4O)nnc3c2c1	Pf growth 48h 8.3µM, AmpC inh detg inconclusive, HCV inhibitor inconclusive
O=c1oc2ccccc2n1Cc1ccccc1Cl	Pf growth 96h 4.7µM
NC(C(=O)O)C1CC(Cl)=NO1 (stereo not drawn)	Pf growth 48h inconclusive, Pf growth 96h 3.3µM (no result: AMA1-RON2 inh)
Cc1c(NC(=O)c2cccs2)cccc1-c1nc2cc(Cl)ccc2o1	none (no result: Pf growth 48h, AmpC inh no detg, AMA1-RON2 inh, Pf growth 96h, HCV inhibitor)
Cc1cccc(OCCCC(=O)N2CCCc3ccccc32)c1C	Pf growth 96h inconclusive, HCV inhibitor 10µM (no result: Pf growth 48h)
